Test results: the antibiotic and cytotoxicity screens of Wong et al. (2023)
Out of some 39,000 compounds screened, about 3,300 (8.5%) were called active. The sample holds actives, similar compounds and a random draw of the others, so the mix is not that of the screen.

Tested on: HepG2
Experiment: cytotoxicity call (relative viability < 0.9)
Settings: 10 µM

| SMILES | cytotoxicity call |
| --- | --- |
| C[C@@H]1CCCCO[C@H](CN(C)C(=O)Nc2ccc(C(F)(F)F)cc2)[C@H](C)CN([C@H](C)CO)C(=O)c2cc(NC(=O)Nc3ccc(C(F)(F)F)cc3)ccc2O1 | inactive |
| C[C@H]1CCCCO[C@H](CN(C)Cc2ccc(C(F)(F)F)cc2)[C@@H](C)CN([C@@H](C)CO)C(=O)c2cc(NC(=O)CCCN(C)C)ccc2O1 | active |
| COc1ccc(NC(=O)N(C)C[C@@H]2Oc3ncc(C#CC(C)C)cc3C(=O)N([C@@H](C)CO)C[C@@H]2C)cc1 | inactive |
| C[C@H]1CCCCO[C@@H](CN(C)C(=O)C2CCCCC2)[C@@H](C)CN([C@@H](C)CO)C(=O)c2cc(NC(=O)Nc3ccc(C(F)(F)F)cc3)ccc2O1 | active |
| C[C@@H]1CN([C@H](C)CO)C(=O)c2cccc(NC(=O)NC3CCCCC3)c2O[C@H]1CN(C)S(=O)(=O)c1cn(C)cn1 | inactive |
| C[C@@H]1CCCCO[C@H](CN(C)Cc2ccc3c(c2)OCO3)[C@@H](C)CN([C@@H](C)CO)C(=O)c2cc(NS(=O)(=O)c3ccc(Cl)cc3)ccc2O1 | inactive |
| C[C@@H]1CCCCO[C@H](CN(C)Cc2ccc(C(F)(F)F)cc2)[C@@H](C)CN([C@@H](C)CO)C(=O)c2cc(N(C)C)ccc2O1 | inactive |
| O=c1c(-c2ccc(O)cc2)coc2cc(O[C@@H]3O[C@H](CO)[C@@H](O)[C@H](O)[C@H]3O)ccc12 | inactive |
| CN(C)CCCN1C(=O)[C@@H]2[C@@H](C1=O)[C@@H]1C=C[C@@H]2C1 | inactive |
| C[C@@H]1CN([C@@H](C)CO)C(=O)c2cc(NC(=O)Nc3ccc(C(F)(F)F)cc3)ccc2O[C@@H]1CN(C)C(=O)Nc1ccc(F)cc1 | active |
| O=C(O)c1ccnc(C(=O)O)c1 | inactive |
| COc1cc2c(cc1OC)C1C(=O)c3c(O)cc4c(c3OC1CO2)C=CC(C)(C)O4 (stereo not drawn) [alpha-TOXICAROL (dl) ] | active |
| CCCc1nc(C)c2c(=O)[nH]c(-c3cc(S(=O)(=O)N4CCN(CC)CC4)ccc3OCC)nn12.Cl | inactive |
| CC(C)(C)OC(=O)CC[C@]12N=C(c3ccc(OCCCO)cc3)O[C@H]1c1ccccc1N(Cc1ccccc1)C2=O | inactive |
| Cc1ccc(S(=O)(=O)N(C)C[C@H]2OCCCC[C@@H](C)Oc3ccc(NC(=O)NC4CCCCC4)cc3C(=O)N([C@@H](C)CO)C[C@H]2C)cc1 | inactive |
| O=C(CN1CCOCC1)N[C@H]1CC[C@@H](CCNS(=O)(=O)c2ccccc2F)O[C@@H]1CO | inactive |
| C[C@@H]1CCCCO[C@@H](CN(C)C(=O)Nc2ccccc2)[C@@H](C)CN([C@H](C)CO)C(=O)c2cc(NS(=O)(=O)c3ccc(Cl)cc3)ccc2O1 | inactive |
| C[C@@H]1CN([C@@H](C)CO)C(=O)c2cccc(NC(=O)Nc3ccc(F)cc3)c2O[C@H]1CN(C)Cc1ccc(C(=O)Nc2ccccc2N)cc1 | inactive |
| C[C@H](CO)N1C[C@H](C)[C@@H](CN(C)S(=O)(=O)c2cn(C)cn2)Oc2ccc(NC(=O)Nc3ccccc3)cc2CC1=O | inactive |
| COc1ccc(S(=O)(=O)Nc2ccc3c(c2)C(=O)N([C@@H](C)CO)C[C@H](C)[C@H](CN(C)Cc2ccc4c(c2)OCO4)OCCCC[C@@H](C)O3)cc1 | inactive |
| C[C@@H]1CN([C@H](C)CO)C(=O)c2cc(NS(=O)(=O)c3ccccc3)ccc2O[C@@H](C)CCCCO[C@H]1CN(C)Cc1ccc(C(F)(F)F)cc1 | active |
| COCC(=O)N1C[C@@H](C)[C@@H](OC)CN(C)C(=O)c2ccc(NC(=O)c3ccc(F)cc3)cc2OC[C@H]1C | inactive |
| C[C@H](CO)N1C[C@H](C)[C@H](CN(C)Cc2ccc(Cl)c(Cl)c2)Oc2ccc(NC(=O)Cc3cn(C)c4ccccc34)cc2C1=O | inactive |
| Cc1cc(O[C@@H](CCC(F)(F)F)c2ccc(C(=O)NCCC(=O)O)cc2)cc(C)c1-c1ccc(C(C)(C)C)cc1 | inactive |

| SMILES | cytotoxicity call |
| --- | --- |
| O=C(NCc1cccc(F)c1)[C@H]1[C@H](CO)[C@H]2Cn3c(cccc3=O)[C@@H]1N2C(=O)c1cnccn1 | inactive |
| CN1C(=O)c2cc(NC(=O)c3ccno3)ccc2OC[C@H]2O[C@@H](CC(=O)NC3Cc4ccccc4C3)CC[C@@H]21 | inactive |
| C[C@@H]1CN([C@@H](C)CO)C(=O)c2cccc(NS(=O)(=O)c3ccccc3)c2O[C@@H]1CN(C)Cc1ccc(Cl)c(Cl)c1 | inactive |
| C[C@@H]1CN([C@@H](C)CO)C(=O)c2cc(NC(=O)NC3CCCCC3)ccc2O[C@@H](C)CCCCO[C@H]1CN(C)C(=O)c1ccccc1 | inactive |
| C[C@@H]1CCCCO[C@@H](CN(C)C(=O)Nc2ccc(C(F)(F)F)cc2)[C@@H](C)CN([C@H](C)CO)C(=O)c2cc(NS(=O)(=O)c3ccccc3)ccc2O1 | active |
| COc1cc(C(C)=O)ccc1O | inactive |
| Cc1noc(C)c1NC(=O)N(C)C[C@H]1Oc2ccc(NS(C)(=O)=O)cc2CC(=O)N([C@@H](C)CO)C[C@@H]1C | inactive |
| C[C@@H]1CCCCO[C@@H](CN(C)CC2CCCCC2)[C@H](C)CN([C@@H](C)CO)C(=O)c2cc(NC(=O)Cc3ccccc3)ccc2O1 | inactive |
| Cc1ccc(S(=O)(=O)Nc2ccc3c(c2)C(=O)N([C@@H](C)CO)C[C@H](C)[C@@H](CN(C)Cc2ccc4c(c2)OCO4)OCCCC[C@@H](C)O3)cc1 | inactive |
| C[C@@H]1CN([C@H](C)CO)C(=O)c2cc(NC(=O)CCCN(C)C)ccc2O[C@@H]1CN(C)S(=O)(=O)c1cccs1 | inactive |
| O=C(C[C@@H]1C[C@H]2c3cc(NC(=O)NC4CCCC4)ccc3O[C@H]2[C@H](CO)O1)NCc1ccc(-c2ccccc2)cc1 | active |
| O=C(C[C@@H]1CC[C@H]2[C@@H](COC[C@H](O)CN2C(=O)Nc2cccc(F)c2)O1)NCCCN1CCOCC1 | inactive |
| COc1ccc2c3c(n(c2c1)C)[C@H](CO)N(C[C@]13CCN(CC1)S(=O)(=O)c1ccccc1)C(=O)c1cccnc1 | inactive |
| C[C@H]1CN([C@@H](C)CO)C(=O)CCCn2nncc2CO[C@H]1CN(C)S(=O)(=O)c1ccc(Cl)cc1 | active |
| COc1cc([C@@H]2c3cc4c(cc3[C@@H](O[C@@H]3O[C@@H]5CO[C@@H](C)O[C@H]5[C@H](O)[C@H]3O)[C@@H]3COC(=O)[C@@H]23)OCO4)cc(OC)c1O | inactive |
| C=CCC[C@H](Cc1ccc(F)cc1)C(=O)OC[C@@H](Cc1c[nH]c2ccccc12)NC(=O)[C@H](CC=C)CC(=O)N[C@@H](CO)Cc1ccccc1 | active |
| O=C(C[C@H]1C[C@H]2c3cc(NS(=O)(=O)c4ccc(F)cc4)ccc3O[C@H]2[C@H](CO)O1)NCc1cccnc1 | inactive |
| C[C@@H]1CCCCO[C@@H](CN(C)C(=O)Nc2ccccc2)[C@H](C)CN([C@H](C)CO)C(=O)c2cc(NC(=O)NC3CCCCC3)ccc2O1 | inactive |
| CNC(=O)C[C@H]1CC[C@H]2[C@@H](COC[C@@H](O)CN2C(=O)c2ccccn2)O1 | inactive |
| C[C@@H]1CN([C@H](C)CO)C(=O)c2cc(C#Cc3ccc(F)cc3)cnc2O[C@@H]1CN(C)CC1CCOCC1 | inactive |
| C[C@@H]1CN([C@@H](C)CO)C(=O)c2cccc(NS(C)(=O)=O)c2O[C@H]1CN(C)C(=O)Nc1ccccc1 | inactive |
| C[C@@H]1CCCCO[C@@H](CN(C)C(=O)Nc2cccc3ccccc23)[C@H](C)CN([C@H](C)CO)C(=O)c2cc(NS(C)(=O)=O)ccc2O1 | inactive |
| CC(=O)O[C@@H]1CC[C@@]2(C)[C@@H](CC[C@]3(C)[C@@H]2C(=O)C=C2[C@@H]4[C@@H](C)[C@H](C)CC[C@]4(C)CC[C@]23C)[C@@]1(C)C(=O)O | inactive |
| CC(C)CC#Cc1ccc2c(c1)O[C@@H](CN(C)C(=O)C1CCOCC1)[C@@H](C)CN([C@@H](C)CO)S2(=O)=O | inactive |

| SMILES | cytotoxicity call |
| --- | --- |
| C[C@@H]1CN([C@@H](C)CO)C(=O)Cc2cc(NC(=O)CCN3CCOCC3)ccc2O[C@H]1CN(C)Cc1ccncc1 | inactive |
| CC(C)c1cn(CC[C@@H]2CC[C@H](N)[C@@H](CO)O2)nn1 | inactive |
| C[C@@H]1CN([C@@H](C)CO)S(=O)(=O)c2ccc(-c3ccccc3F)cc2O[C@H]1CN(C)S(C)(=O)=O | inactive |
| CCCC#Cc1ccc2c(c1)O[C@H](CN(C)S(=O)(=O)c1cccc(F)c1)[C@@H](C)CN([C@H](C)CO)S2(=O)=O | inactive |
| COc1ccc(NC(=O)N(C)C[C@@H]2Oc3ncc(-c4cccc(C(F)(F)F)c4)cc3C(=O)N([C@H](C)CO)C[C@@H]2C)cc1 | inactive |
| CO[C@@H]1CN(C)C(=O)c2cc(NC(=O)c3cc(C)on3)ccc2OC[C@@H](C)N(C(=O)C2CCC2)C[C@H]1C | inactive |
| COc1ccc([Si](C)(C)[C@@H]2[C@@H](CCO)O[C@]3(C(=O)N(Cc4ccc(N5C(=O)c6cccc7cccc5c67)cc4)c4ccccc43)[C@H]2C)cc1 | active |
| COc1ccc(CCNC(=O)[C@@]2(Cc3ccccc3I)c3ccccc3C(=O)N(C3CCCCC3)[C@H]2c2ccc(CO)cc2)cc1 | inactive |
| COc1ccc(NC(=O)Nc2ccc3c(c2)C(=O)N([C@H](C)CO)C[C@H](C)[C@H](CN(C)Cc2ccc(Cl)c(Cl)c2)O3)cc1 | active |
| COc1ccc2nc(S(=O)Cc3ncc(C)c(OC)c3C)[nH]c2c1 (stereo not given) | inactive |
| C[C@H](CO)N1C[C@H](C)[C@@H](CN(C)S(C)(=O)=O)Oc2ccc(NC(=O)C3CCCCC3)cc2CC1=O | inactive |
| C[C@@H]1CN([C@H](C)CO)C(=O)c2cc(NS(=O)(=O)c3ccc(F)cc3)ccc2O[C@@H](C)CCCCO[C@@H]1CN(C)S(=O)(=O)c1ccc(Cl)cc1 | inactive |
| COc1ccc2c3c(n(c2c1)C)[C@@H](CO)N(CC1CCOCC1)C[C@]13CN(C1)C(=O)Cc1cccnc1 | inactive |
| CC1=CC(C)(C)N(C(=O)Nc2ccc(C)cc2)c2ccccc21 | inactive |
| FC(F)(F)c1ccc(CSc2c[nH]c3ccccc23)cc1 | inactive |
| CON=C(C(=O)N[C@@H]1C(=O)N2C(C(=O)O)=C(CSc3nc(=O)c(O)nn3C)CS[C@H]12)c1csc(N)n1 | inactive |
| CC(C)C(=O)O | inactive |
| C[C@@H]1CN([C@H](C)CO)C(=O)c2cc(C#CC3(O)CCCC3)cnc2O[C@H]1CN(C)C(=O)Cc1ccccc1 | inactive |
| COc1ccc(S(=O)(=O)N(C)C[C@@H]2Oc3c(NC(=O)Nc4cccc5ccccc45)cccc3C(=O)N([C@@H](C)CO)C[C@H]2C)cc1 | inactive |
| Cl.N#Cc1ccc2[nH]cc(CCCCN3CCN(c4ccc5oc(C(N)=O)cc5c4)CC3)c2c1 | active |
| C[C@H]1CN([C@@H](C)CO)C(=O)CCCn2nncc2CO[C@H]1CN(C)S(=O)(=O)c1ccc(-n2cccn2)cc1 | inactive |
| C[C@@H]1CN([C@H](C)CO)C(=O)c2cc(C#Cc3cccnc3)cnc2O[C@@H]1CN(C)S(=O)(=O)c1ccccc1F | inactive |
